± gives the standard deviation of the averaged measurements. For part of these data: The full data set covers some 5,400 targets. This sample favours those with the largest changes. For part of these data: The full data set covers some 6,500 targets. This sample favours those with the largest changes.
Legend:
adenosine triphosphate = compound: Nc1ncnc2c1ncn2[C@@H]1O[C@H](COP(=O)(O)OP(=O)(O)OP(=O)(O)O)[C@@H](O)[C@H]1O [adenosine triphosphate]; experiment: NP40-soluble protein abundance relative to vehicle (solubility fold change) (ratio); higher = more soluble protein in presence of ATP
Outline: (§1)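 Jurkat crude lysate prepared with a Dounce homogeniser was treated at eight concentrations spanning 0.1 to 10 mM, 10 min at room temperature then 3 min at 37 °C. Solubilisation with 0.8% NP40 and benzonase and ultracentrifugation preceded TMT labelling of the supernatant for LC-MS/MS. Fold change against the detergent-processed vehicle was determined per replicate from vsn-normalised intensities, across three independent experiments.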

guanosine triphosphate = compound: Nc1nc2c(ncn2[C@@H]2O[C@H](COP(=O)(O)OP(=O)(O)OP(=O)(O)O)[C@@H](O)[C@H]2O)c(=O)[nH]1 [guanosine triphosphate]; experiment: NP40-soluble protein abundance relative to vehicle (solubility fold change) (ratio); higher = more soluble protein in presence of GTP
Outline: as §1

Chain of UniProt O43708 (O43708 whole entry, one chain of several): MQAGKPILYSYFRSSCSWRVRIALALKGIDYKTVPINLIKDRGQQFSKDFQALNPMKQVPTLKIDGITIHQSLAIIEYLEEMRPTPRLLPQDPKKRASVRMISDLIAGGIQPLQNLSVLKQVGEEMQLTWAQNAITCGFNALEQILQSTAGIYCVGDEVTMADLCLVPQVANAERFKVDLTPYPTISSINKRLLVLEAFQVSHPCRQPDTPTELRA
Chain of UniProt Q9Y262 (Q9Y262 whole entry, one chain of several): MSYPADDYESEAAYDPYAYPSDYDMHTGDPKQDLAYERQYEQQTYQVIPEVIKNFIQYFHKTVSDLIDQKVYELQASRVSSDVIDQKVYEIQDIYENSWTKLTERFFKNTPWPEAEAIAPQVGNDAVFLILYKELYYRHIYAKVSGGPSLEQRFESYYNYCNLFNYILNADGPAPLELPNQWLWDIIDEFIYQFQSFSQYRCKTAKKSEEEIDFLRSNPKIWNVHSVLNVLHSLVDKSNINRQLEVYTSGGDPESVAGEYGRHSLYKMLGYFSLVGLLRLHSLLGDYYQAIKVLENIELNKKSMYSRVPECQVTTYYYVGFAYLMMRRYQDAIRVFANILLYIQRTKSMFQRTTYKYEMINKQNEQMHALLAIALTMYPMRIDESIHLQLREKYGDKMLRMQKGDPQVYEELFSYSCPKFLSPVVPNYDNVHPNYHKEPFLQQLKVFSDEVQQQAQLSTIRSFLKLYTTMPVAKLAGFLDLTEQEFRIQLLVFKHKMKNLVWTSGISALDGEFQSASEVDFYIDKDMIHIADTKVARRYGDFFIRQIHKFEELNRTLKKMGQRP
Chain of UniProt Q96CW1 (Q96CW1 whole entry, one chain of several): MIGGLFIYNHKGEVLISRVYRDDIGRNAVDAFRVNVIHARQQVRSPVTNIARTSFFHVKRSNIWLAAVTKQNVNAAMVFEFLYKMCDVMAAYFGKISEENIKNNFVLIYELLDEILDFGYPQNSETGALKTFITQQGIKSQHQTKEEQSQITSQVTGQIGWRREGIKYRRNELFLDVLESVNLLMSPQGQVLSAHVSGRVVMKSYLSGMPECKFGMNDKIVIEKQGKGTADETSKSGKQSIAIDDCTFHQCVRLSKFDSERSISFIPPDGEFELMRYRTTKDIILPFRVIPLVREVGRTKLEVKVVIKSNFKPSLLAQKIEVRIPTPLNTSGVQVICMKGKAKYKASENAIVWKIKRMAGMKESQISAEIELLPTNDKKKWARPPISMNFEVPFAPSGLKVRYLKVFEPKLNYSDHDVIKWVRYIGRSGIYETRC
Chain of UniProt Q9Y624 (Q9Y624 whole entry, one chain of several): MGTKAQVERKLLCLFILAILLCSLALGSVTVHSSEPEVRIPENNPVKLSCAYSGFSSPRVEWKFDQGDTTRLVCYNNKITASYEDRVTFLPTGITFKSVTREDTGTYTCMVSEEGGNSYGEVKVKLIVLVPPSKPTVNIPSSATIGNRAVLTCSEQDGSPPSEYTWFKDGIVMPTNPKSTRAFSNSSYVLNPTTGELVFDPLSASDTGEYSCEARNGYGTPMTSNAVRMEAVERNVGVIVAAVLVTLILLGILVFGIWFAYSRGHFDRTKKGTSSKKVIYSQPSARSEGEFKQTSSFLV
Chain of UniProt P22102 (P22102 whole entry, one chain of several): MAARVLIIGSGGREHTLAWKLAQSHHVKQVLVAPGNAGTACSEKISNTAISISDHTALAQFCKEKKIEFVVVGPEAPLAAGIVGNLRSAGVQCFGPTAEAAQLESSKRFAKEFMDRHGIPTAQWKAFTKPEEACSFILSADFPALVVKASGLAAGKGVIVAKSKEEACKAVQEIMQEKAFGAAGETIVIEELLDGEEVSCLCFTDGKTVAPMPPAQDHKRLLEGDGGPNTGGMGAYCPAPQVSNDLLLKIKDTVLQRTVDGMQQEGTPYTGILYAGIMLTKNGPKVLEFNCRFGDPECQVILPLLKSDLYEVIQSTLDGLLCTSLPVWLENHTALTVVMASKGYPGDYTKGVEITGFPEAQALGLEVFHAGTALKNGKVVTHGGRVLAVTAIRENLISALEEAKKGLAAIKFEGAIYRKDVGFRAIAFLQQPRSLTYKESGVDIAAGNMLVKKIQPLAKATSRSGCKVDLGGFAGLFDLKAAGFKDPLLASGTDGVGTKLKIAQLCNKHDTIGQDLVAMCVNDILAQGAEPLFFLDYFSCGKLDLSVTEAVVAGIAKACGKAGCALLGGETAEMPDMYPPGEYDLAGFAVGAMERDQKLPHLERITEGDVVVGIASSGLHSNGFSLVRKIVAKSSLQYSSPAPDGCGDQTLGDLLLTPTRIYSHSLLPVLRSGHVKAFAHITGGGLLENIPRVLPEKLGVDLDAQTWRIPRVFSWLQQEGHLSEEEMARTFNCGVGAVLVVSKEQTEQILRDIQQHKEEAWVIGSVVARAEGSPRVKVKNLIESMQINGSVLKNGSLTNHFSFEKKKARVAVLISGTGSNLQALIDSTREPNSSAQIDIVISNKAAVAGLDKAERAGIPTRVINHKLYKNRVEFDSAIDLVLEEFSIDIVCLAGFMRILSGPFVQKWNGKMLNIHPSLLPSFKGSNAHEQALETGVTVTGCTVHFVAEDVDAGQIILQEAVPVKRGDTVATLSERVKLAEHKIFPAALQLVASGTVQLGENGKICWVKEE
Chain of UniProt P56556 (P56556 whole entry, one chain of several): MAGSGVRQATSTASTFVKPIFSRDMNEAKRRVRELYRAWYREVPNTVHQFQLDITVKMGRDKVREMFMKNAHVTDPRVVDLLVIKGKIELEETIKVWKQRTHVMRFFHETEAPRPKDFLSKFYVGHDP
Chain of UniProt O60268 (O60268 whole entry, one chain of several): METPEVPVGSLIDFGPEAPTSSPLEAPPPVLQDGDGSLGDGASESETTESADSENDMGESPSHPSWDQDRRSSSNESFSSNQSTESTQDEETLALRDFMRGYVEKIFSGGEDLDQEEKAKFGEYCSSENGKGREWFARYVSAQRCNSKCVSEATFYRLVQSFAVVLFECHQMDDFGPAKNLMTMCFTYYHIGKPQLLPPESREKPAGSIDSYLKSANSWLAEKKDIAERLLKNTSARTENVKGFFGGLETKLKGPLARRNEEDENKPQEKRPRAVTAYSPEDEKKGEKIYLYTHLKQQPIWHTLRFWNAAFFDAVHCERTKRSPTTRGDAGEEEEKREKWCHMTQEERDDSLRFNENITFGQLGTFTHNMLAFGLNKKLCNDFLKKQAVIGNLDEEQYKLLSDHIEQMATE
Chain of UniProt Q9UHB6 (Q9UHB6 whole entry, one chain of several): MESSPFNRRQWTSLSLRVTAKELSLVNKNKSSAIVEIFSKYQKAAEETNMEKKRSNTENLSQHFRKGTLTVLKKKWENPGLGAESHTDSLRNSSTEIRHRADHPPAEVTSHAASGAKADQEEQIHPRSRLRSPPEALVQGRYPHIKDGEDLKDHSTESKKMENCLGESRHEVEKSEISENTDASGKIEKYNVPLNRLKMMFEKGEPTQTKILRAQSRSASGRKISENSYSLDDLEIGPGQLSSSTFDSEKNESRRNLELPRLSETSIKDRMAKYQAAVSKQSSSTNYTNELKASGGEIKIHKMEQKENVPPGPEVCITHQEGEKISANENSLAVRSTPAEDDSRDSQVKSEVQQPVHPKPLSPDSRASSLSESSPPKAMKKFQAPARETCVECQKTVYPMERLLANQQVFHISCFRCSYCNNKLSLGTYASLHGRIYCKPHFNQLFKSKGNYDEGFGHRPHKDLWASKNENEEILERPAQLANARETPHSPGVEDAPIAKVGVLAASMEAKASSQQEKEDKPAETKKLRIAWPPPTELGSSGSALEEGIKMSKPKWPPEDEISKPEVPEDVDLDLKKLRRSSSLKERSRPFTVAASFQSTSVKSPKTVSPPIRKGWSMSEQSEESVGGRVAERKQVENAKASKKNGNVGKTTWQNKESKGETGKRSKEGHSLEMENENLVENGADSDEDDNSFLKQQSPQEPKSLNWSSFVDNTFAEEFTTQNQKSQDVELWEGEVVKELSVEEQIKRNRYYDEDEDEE
Chain of UniProt Q96GG9 (Q96GG9 whole entry, looked up, one chain of several): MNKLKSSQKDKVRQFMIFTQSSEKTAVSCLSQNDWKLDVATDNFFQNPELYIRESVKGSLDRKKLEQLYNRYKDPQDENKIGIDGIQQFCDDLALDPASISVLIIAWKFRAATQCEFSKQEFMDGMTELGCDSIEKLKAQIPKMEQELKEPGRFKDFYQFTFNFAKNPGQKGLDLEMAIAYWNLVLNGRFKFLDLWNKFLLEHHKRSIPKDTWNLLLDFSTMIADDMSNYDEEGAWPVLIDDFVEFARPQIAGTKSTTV
Chain of UniProt Q9NUM4 (Q9NUM4 whole entry, one chain of several): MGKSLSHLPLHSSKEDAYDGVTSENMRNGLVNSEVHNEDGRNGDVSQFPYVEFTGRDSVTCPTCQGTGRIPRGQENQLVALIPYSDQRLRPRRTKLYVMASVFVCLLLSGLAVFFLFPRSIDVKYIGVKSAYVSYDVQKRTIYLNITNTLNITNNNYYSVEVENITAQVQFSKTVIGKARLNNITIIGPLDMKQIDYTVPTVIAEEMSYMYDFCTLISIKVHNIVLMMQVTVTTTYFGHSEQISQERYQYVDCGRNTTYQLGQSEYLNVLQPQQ
Chain of UniProt Q8NEW0 (Q8NEW0 whole entry, one chain of several): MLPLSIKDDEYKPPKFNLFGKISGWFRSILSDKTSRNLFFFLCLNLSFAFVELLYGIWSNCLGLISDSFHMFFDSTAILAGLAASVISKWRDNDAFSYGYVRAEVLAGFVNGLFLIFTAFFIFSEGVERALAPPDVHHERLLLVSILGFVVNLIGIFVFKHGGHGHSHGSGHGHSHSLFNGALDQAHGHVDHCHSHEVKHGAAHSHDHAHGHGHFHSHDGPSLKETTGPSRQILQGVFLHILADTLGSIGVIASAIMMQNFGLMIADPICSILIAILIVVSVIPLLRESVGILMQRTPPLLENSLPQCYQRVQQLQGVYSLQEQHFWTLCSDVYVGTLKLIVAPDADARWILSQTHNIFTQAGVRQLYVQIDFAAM
Chain of UniProt Q15004 (Q15004 whole entry, one chain of several): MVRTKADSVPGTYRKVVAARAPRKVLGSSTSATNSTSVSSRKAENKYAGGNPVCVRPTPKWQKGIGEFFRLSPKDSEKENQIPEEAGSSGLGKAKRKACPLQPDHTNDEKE

Target	NP40-soluble protein abundance (adenosine triphosphate; concentration: 1mM)	NP40-soluble protein abundance (adenosine triphosphate; concentration: 2mM)	NP40-soluble protein abundance (adenosine triphosphate; concentration: 4mM)	NP40-soluble protein abundance (adenosine triphosphate; concentration: 6mM)	NP40-soluble protein abundance (adenosine triphosphate; concentration: 8mM)	NP40-soluble protein abundance (adenosine triphosphate; concentration: 10mM)	NP40-soluble protein abundance (guanosine triphosphate; concentration: 0.1mM)	NP40-soluble protein abundance (guanosine triphosphate; concentration: 0.5mM)	NP40-soluble protein abundance (guanosine triphosphate; concentration: 1mM)	NP40-soluble protein abundance (guanosine triphosphate; concentration: 2mM)	NP40-soluble protein abundance (guanosine triphosphate; concentration: 4mM)	NP40-soluble protein abundance (guanosine triphosphate; concentration: 6mM)	NP40-soluble protein abundance (guanosine triphosphate; concentration: 8mM)	NP40-soluble protein abundance (guanosine triphosphate; concentration: 10mM)
UniProt Q9UP95|Q9UP95-5|Q9UP95-6	0.956 ± 0.1	0.979 ± 0.12	0.964 ± 0.11	1.03 ± 0.058	0.909 ± 0.099	0.989 ± 0.035	–	–	–	–	–	–	–	–
C9JKQ7|C9JTV6|C9JZG2|P22102 (UniProt P22102)	–	–	–	–	–	–	0.96 ± 0.015	0.985 ± 0.03	0.9188 ± 0.0076	0.909 ± 0.023	0.895 ± 0.026	0.894 ± 0.017	0.863 ± 0.039	0.863 ± 0.022
C9JRJ5|Q9UGP4 (UniProt Q9UGP4)	–	–	–	–	–	–	1.01 ± 0.054	1 ± 0.021	1 ± 0.043	0.955 ± 0.025	0.963 ± 0.031	0.962 ± 0.021	1.01 ± 0.038	0.965 ± 0.034
H0Y362|Q8NEW0 (UniProt Q8NEW0)	–	–	–	–	–	–	1.21 ± 0.043	1.14 ± 0.018	1.14 ± 0.026	1.13 ± 0.1	1.05 ± 0.062	1.05 ± 0.11	1.04 ± 0.055	0.959 ± 0.013
F8W8G5|P10242|P10242-10|P10242-11|P10242-2|P10242-4|P10242-7|P10242-8|P10242-9 (UniProt P10242)	–	–	–	–	–	–	1.02 ± 0.063	1.04 ± 0.077	1.08 ± 0.073	1.08 ± 0.086	1.12 ± 0.037	1.12 ± 0.1	1.15 ± 0.044	1.13 ± 0.051
F8W0Q9|Q8NEY8-2|Q8NEY8-8|Q8NEY8-9|Q8NEY8-3|Q8NEY8 (UniProt Q8NEY8)	–	–	–	–	–	–	1.01 ± 0.022	1.08 ± 0.019	1.19 ± 0.058	1.28 ± 0.096	1.41 ± 0.18	1.45 ± 0.2	1.63 ± 0.22	1.77 ± 0.42
C9J8R4|C9JVE2|Q96GG9 (UniProt Q96GG9)	–	–	–	–	–	–	0.935 ± 0.042	0.919 ± 0.034	0.903 ± 0.049	0.889 ± 0.072	0.867 ± 0.048	0.87 ± 0.044	0.842 ± 0.077	0.84 ± 0.084
A6NFX8|Q9UKK9 (UniProt Q9UKK9)	–	–	–	–	–	–	1.05 ± 0.036	1.04 ± 0.07	0.987 ± 0.036	0.994 ± 0.079	0.968 ± 0.046	0.942 ± 0.052	0.93 ± 0.018	0.93 ± 0.01
A0A0C4DGS0|P56556 (UniProt P56556)	–	–	–	–	–	–	0.947 ± 0.069	0.934 ± 0.051	1.05 ± 0.1	1.08 ± 0.12	1.09 ± 0.17	1.02 ± 0.093	0.939 ± 0.064	1.01 ± 0.1
G3V5T0|O43708 (UniProt O43708)	–	–	–	–	–	–	0.95 ± 0.046	0.961 ± 0.087	0.879 ± 0.058	0.867 ± 0.063	0.848 ± 0.068	0.854 ± 0.076	0.819 ± 0.096	0.815 ± 0.091
B0YIW6|P48444 (UniProt P48444)	–	–	–	–	–	–	1.06 ± 0.053	1.08 ± 0.078	1.02 ± 0.066	1.01 ± 0.11	1.02 ± 0.1	1.01 ± 0.083	0.975 ± 0.059	0.933 ± 0.067
B9ZVT1|Q8IXT5 (UniProt Q8IXT5)	–	–	–	–	–	–	1.02 ± 0.081	1.13 ± 0.19	1.21 ± 0.078	1.28 ± 0.25	1.29 ± 0.29	1.3 ± 0.32	1.45 ± 0.47	1.48 ± 0.39
A0A087WY82|Q9Y624|Q9Y624-2 (UniProt Q9Y624)	–	–	–	–	–	–	1 ± 0.041	0.953 ± 0.1	0.979 ± 0.038	0.938 ± 0.059	0.851 ± 0.066	0.952 ± 0.01	0.858 ± 0.076	0.898 ± 0.011
A0A087X256|Q2M389 (UniProt Q2M389)	–	–	–	–	–	–	1.04 ± 0.058	1.01 ± 0.097	0.973 ± 0.048	0.975 ± 0.028	0.957 ± 0.028	0.973 ± 0.044	1.02 ± 0.068	0.889 ± 0.024
E9PRF4|Q15047|Q15047-3 (UniProt Q15047)	–	–	–	–	–	–	0.977 ± 0.12	0.93 ± 0.12	0.904 ± 0.055	0.909 ± 0.039	0.873 ± 0.04	0.881 ± 0.035	0.904 ± 0.051	0.862 ± 0.017
B1AMW1|P19256|P19256-2|P19256-3 (UniProt P19256)	–	–	–	–	–	–	0.879 ± 0.05	0.937 ± 0.095	0.973 ± 0.11	0.915 ± 0.064	0.979 ± 0.038	1.03 ± 0.088	0.952 ± 0.036	0.958 ± 0.047
A0A087WY71|Q96CW1|Q96CW1-2 (UniProt Q96CW1)	–	–	–	–	–	–	1.09 ± 0.11	1.12 ± 0.17	0.947 ± 0.078	1.04 ± 0.16	1.04 ± 0.14	1.03 ± 0.13	0.941 ± 0.023	0.95 ± 0.09
H3BMU3|O60268|O60268-3 (UniProt O60268)	–	–	–	–	–	–	0.928 ± 0.032	0.988 ± 0.17	1.01 ± 0.18	0.95 ± 0.15	0.961 ± 0.14	0.918 ± 0.2	0.919 ± 0.067	0.998 ± 0.096
F8VQE1|Q9UHB6|Q9UHB6-2|Q9UHB6-4|Q9UHB6-5 (UniProt Q9UHB6)	–	–	–	–	–	–	0.977 ± 0.045	0.955 ± 0.12	1.16 ± 0.11	1.16 ± 0.1	1.35 ± 0.12	1.71 ± 0.067	1.95 ± 0.29	2.21 ± 0.23
F2Z3N7|C9JZ87|Q9NUM4 (UniProt Q9NUM4)	–	–	–	–	–	–	0.98 ± 0.036	0.932 ± 0.076	1.15 ± 0.077	1.06 ± 0.048	0.84 ± 0.18	0.949 ± 0.045	0.989 ± 0.051	0.969 ± 0.078
H0YKX3|Q15004 (UniProt Q15004)	–	–	–	–	–	–	1.03 ± 0.086	1.04 ± 0.062	1.07 ± 0.081	1.04 ± 0.12	0.957 ± 0.13	0.982 ± 0.15	1.19 ± 0.031	1.09 ± 0.039
E7EPN9|Q9Y520|Q9Y520-4|Q9Y520-5|Q9Y520-7 (UniProt Q9Y520)	–	–	–	–	–	–	1.01 ± 0.02	1.01 ± 0.054	1.1 ± 0.063	1.14 ± 0.073	1.24 ± 0.057	1.36 ± 0.075	1.53 ± 0.14	1.7 ± 0.2
B0QY89|Q9Y262|Q9Y262-2 (UniProt Q9Y262)	–	–	–	–	–	–	1.08 ± 0.062	1.09 ± 0.09	1.06 ± 0.1	1.17 ± 0.19	1.33 ± 0.28	1.47 ± 0.34	1.57 ± 0.29	1.75 ± 0.35
E9PPH5|Q9BTT0|Q9BTT0-3 (UniProt Q9BTT0)	–	–	–	–	–	–	0.838 ± 0.058	0.874 ± 0.062	0.978 ± 0.05	0.94 ± 0.045	0.937 ± 0.056	0.946 ± 0.037	0.958 ± 0.038	1.08 ± 0.079
UniProt Q9UL54-2	1.29 ± 0.17	1.54 ± 0.35	1.57 ± 0.33	1.67 ± 0.33	1.63 ± 0.24	1.69 ± 0.4	–	–	–	–	–	–	–	–
F5GWT4|Q9H4A3|Q9H4A3-2|Q9H4A3-5|Q9H4A3-6|Q9H4A3-7 (UniProt Q9H4A3)	–	–	–	–	–	–	0.963 ± 0.058	0.99 ± 0.079	1 ± 0.081	0.96 ± 0.07	0.973 ± 0.061	0.978 ± 0.066	0.999 ± 0.074	0.994 ± 0.082
